Article PMC8769072, “Proteome‐scale mapping of binding sites in the unstructured regions of the human proteome” (Molecular Systems Biology, 2022)

Columns and labels:
[1] = target: PEX14 16-84, O75381
[2] = target: SUMO1 1-101, P63165
[3] = target: TNKS 174-649, O95271
[4] = target: TLN1 309-401, Q9Y490
[5] = target: SIN3A 295-383, Q96ST3
Sequence of SIN3A 295-383, Q96ST3 (Q96ST3 295-383): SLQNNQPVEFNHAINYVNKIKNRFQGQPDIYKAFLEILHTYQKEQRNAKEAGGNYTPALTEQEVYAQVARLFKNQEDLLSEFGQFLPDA

Sequence of TLN1 309-401, Q9Y490 (Q9Y490 309-401): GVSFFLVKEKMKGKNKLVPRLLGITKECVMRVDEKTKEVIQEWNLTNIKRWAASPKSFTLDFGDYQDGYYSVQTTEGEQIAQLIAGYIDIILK
Sequence of SUMO1 1-101, P63165 (P63165 whole entry): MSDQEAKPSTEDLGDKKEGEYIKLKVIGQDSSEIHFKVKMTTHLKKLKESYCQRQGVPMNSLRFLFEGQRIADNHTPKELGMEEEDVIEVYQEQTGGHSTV
Sequence of TNKS 174-649, O95271 (O95271 174-649): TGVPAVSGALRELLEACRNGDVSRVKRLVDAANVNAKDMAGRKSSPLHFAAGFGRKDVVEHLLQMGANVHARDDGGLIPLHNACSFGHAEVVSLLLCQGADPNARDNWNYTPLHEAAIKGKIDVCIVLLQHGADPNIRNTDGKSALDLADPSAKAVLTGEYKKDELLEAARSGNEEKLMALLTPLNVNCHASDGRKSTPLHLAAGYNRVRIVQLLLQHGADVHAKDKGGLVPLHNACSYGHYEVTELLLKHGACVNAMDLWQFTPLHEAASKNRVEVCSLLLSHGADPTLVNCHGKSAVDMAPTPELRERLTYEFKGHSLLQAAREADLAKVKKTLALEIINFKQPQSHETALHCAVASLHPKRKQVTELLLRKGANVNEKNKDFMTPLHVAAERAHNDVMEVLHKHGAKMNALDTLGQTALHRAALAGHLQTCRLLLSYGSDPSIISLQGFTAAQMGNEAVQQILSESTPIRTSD
Sequence of PEX14 16-84, O75381 (O75381 16-84): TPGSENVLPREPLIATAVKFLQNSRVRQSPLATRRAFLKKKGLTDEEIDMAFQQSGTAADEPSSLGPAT

B1: CACNA1H, O95180 (peptide)
chain: LSGEHAYLQSSWNLLD
- selected by phage display [1]: confidence 2 (active)

B2: ZFHX4, Q86UP3 (peptide)
chain: GHPELSEAELQQLYAS
- selected by phage display [1]: confidence 2 (active)

B3: PIAS4, Q8N2W9 (peptide)
chain: PGADVVDLTLDSSSSS
- selected by phage display [2]: confidence 2 (active)

B4: ZMYM5, Q9UJ78 (peptide)
chain: DDDDVVFIESIQPPSI
- selected by phage display [2]: confidence 3 (active)

B5: CHTF18, Q8WVB6 (peptide)
chain: PPPSPEDLAELWGHGV
- selected by phage display [1]: confidence 3 (active)

B6: KIF26A, Q9ULI4 (peptide)
chain: DGVARTPPVGMSGQVA
- selected by phage display [3]: confidence 3 (active)

B7: JMJD1C, Q15652 (peptide)
chain: GLYPIIWQYPNGTHAY
- selected by phage display [4]: confidence 2 (active)

B8: TTF2, Q9UNY4 (peptide)
chain: EEEDDVVFVSSKPGSP
- selected by phage display [2]: confidence 2 (active)

B9: C9orf131, Q5VYM1 (peptide)
chain: STPLPEPHIDLELVWR
- selected by phage display [1]: confidence 2 (active)

B10: AGGF1, Q8N302 (peptide)
chain: EVQTENHAPWSISDYF
- selected by phage display [1]: confidence 2 (active)

B11: DTNBP1, Q96EV8 (peptide)
chain: LSTGYLQIAERREPIG
- selected by phage display [3]: confidence 4 (active)

B12: SUGP1, Q8IWZ8 (peptide)
chain: DMQLLWEKAVQQHQHG
- selected by phage display [1]: confidence 2 (active)

B13: CREB1, P16220 (peptide)
chain: ALENRVAVLENQNKTL
- selected by phage display [2]: confidence 2 (active)

B14: TBC1D15, Q8TC07 (peptide)
chain: LNSYEAEWDMVNTVSF
- selected by phage display [1]: confidence 2 (active)

B15: RSBN1, Q5VWQ0 (peptide)
chain: SQSDDGPIMWVRPGEQ
- selected by phage display [4]: confidence 2 (active)

B16: RET, P07949 (peptide)
chain: ALPSTWIENKLYGMSD
- selected by phage display [4]: confidence 4 (active)

B17: STK36, Q9NRP7 (peptide)
chain: EERPEVLGQRSTDVVD
- selected by phage display [3]: confidence 2 (active)

B18: KRT77, Q7Z794 (peptide)
chain: DAEERGEQALQDAWQK
- selected by phage display [1]: confidence 2 (active)

B19: PIAS3, Q9Y6X2 (peptide)
chain: VEVIDLTIESSSDEED
- selected by phage display [2]: confidence 4 (active)

B20: HECW2, Q9P2P5 (peptide)
chain: SATVPDQEELGEVWQR
- selected by phage display [1]: confidence 3 (active)

B21: SPNS1, Q9H2V7 (peptide)
chain: QGLLHEAGSTDDRIVV
- selected by phage display [3]: confidence 2 (active)

B22: NEMP2, A6NFY4 (peptide)
chain: EDLKWLWYENRIYVLG
- selected by phage display [4]: confidence 2 (active)

B23: PHTF2, Q8N3S3 (peptide)
chain: LWEDLLHAAEAHSSAT
- selected by phage display [5]: confidence 2 (active)

B24: EVI5, O60447 (peptide)
chain: VKDLEEHWQRHLARTT
- selected by phage display [1]: confidence 3 (active)

B25: PRUNE2, Q8WUY3 (peptide)
chain: WTFSPLTETEMQITAV
- selected by phage display [4]: confidence 2 (active)

B26: OR52W1, Q6IF63 (peptide)
chain: AVVWIDSTLHQPMFLL
- selected by phage display [4]: confidence 2 (active)

B27: SMG7, Q92540 (peptide)
chain: VLMESLKSIWSSSMMH
- selected by phage display [1]: confidence 3 (active)

B28: PPP1R9B, Q96SB3 (peptide)
chain: RMEKLEGYWGEAQSLA
- selected by phage display [1]: confidence 3 (active)

B29: ZNF280D, Q6N043 (peptide)
chain: DDDEPIFVGEISSSKP
- selected by phage display [2]: confidence 2 (active)

B30: RIMBP2, O15034 (peptide)
chain: RMDEAWEQSRAPGPVH
- selected by phage display [1]: confidence 2 (active)

B31: ARHGAP18, Q8N392 (peptide)
chain: ELEEEWLKEAGLSNLF
- selected by phage display [1]: confidence 2 (active)

B32: C18orf25, Q96B23 (peptide)
chain: SPAEVVDLTLDEDSRR
- selected by phage display [2]: confidence 4 (active)

B33: WWC2, Q6AWC2 (peptide)
chain: GDWLTMLREASDEIVA
- selected by phage display [5]: confidence 2 (active)

B34: NEDD9, Q14511 (peptide)
chain: GGLEGWWLASLHGRQG
- selected by phage display [1]: confidence 4 (active)

B35: EGFR, P00533 (peptide)
chain: SGTAGAALLALLAALA
- selected by phage display [5]: confidence 2 (active)

B36: TPTE, P56180 (peptide)
chain: DLIFTDSKLYIPLEYR
- selected by phage display [4]: confidence 4 (active)

B37: SLC22A12, Q96S37 (peptide)
chain: MAFSELLDLVGGLGRF
- selected by phage display [5]: confidence 2 (active)

B38: RNF111, Q6ZNA4 (peptide)
chain: AEVVDLTVDEDEPTVV
- selected by phage display [2]: confidence 2 (active)

B39: CBFA2T2, O43439 (peptide)
chain: LTEREWADEWKHLDHA
- selected by phage display [1]: confidence 4 (active)

B40: NR3C2, P08235 (peptide)
chain: SLPEGLDMERRWGQVS
- selected by phage display [1]: confidence 2 (active)

B41: AATF, Q9NY61 (peptide)
chain: DPNDQVAMGRQWLAIQ
- selected by phage display [1]: confidence 3 (active)

B42: RRBP1, Q9P2E9 (peptide)
chain: IEALLEAGQARDAQDV
- selected by phage display [5]: confidence 2 (active)

B43: ELOA2, Q8IYF1 (peptide)
chain: DLSEAWMQANYDPLSD
- selected by phage display [1]: confidence 3 (active)

B44: SMARCAD1, Q9H4L7 (peptide)
chain: GIQYIDLSSDSEDVVS
- selected by phage display [2]: confidence 4 (active)

B45: FMO1, Q01740 (peptide)
chain: TTGGGWVISRIFDSGY
- selected by phage display [4]: confidence 4 (active)

B46: RNF4, P78317 (peptide)
chain: DEIVDLTAESLEPVVV
- selected by phage display [2]: confidence 2 (active)

B47: GPATCH2L, Q9NWQ4 (peptide)
chain: SEQNKLGELWEEMALS
- selected by phage display [1]: confidence 3 (active)

B48: ARHGAP27, Q6ZUM4 (peptide)
chain: DSHVSLETEWGQYWDE
- selected by phage display [1]: confidence 3 (active)

B49: FAM186B, Q8IYM0 (peptide)
chain: WEEEFGREMRRQLWLE
- selected by phage display [1]: confidence 2 (active)

B50: IRF5, Q13568 (peptide)
chain: ELHHIWQSQQRLQPVA
- selected by phage display [1]: confidence 3 (active)

B51: DENND2D, Q9H6A0 (peptide)
chain: DFSSLLHALSFEQILQ
- selected by phage display [5]: confidence 2 (active)

B52: PSD4, Q8NDX1 (peptide)
chain: EEESMFFSNPLFLASP
- selected by phage display [4]: confidence 2 (active)

B53: INPP5K, Q9BT40 (peptide)
chain: PGSLREDPLGEAQPQI
- selected by phage display [3]: confidence 4 (active)

B54: SNTA1, Q13424 (peptide)
chain: LQALLAATSTAGSQDI
- selected by phage display [5]: confidence 2 (active)

B55: PIP5K1C, O60331 (peptide)
chain: KLEHTWKALVHDGDTV
- selected by phage display [1]: confidence 3 (active)

B56: SYCE3, A1L190 (peptide)
chain: EMEKNWQELLHETKQR
- selected by phage display [1]: confidence 2 (active)

B57: ATP12A, P54707 (peptide)
chain: AHLWFDNQIFVADTSE
- selected by phage display [4]: confidence 3 (active)

B58: WDR13, Q9H1Z4 (peptide)
chain: MAAVWQQVLAVDARYN
- selected by phage display [1]: confidence 3 (active)

B59: NFKB2, Q00653 (peptide)
chain: AGGDLAGLLEALSDMG
- selected by phage display [5]: confidence 2 (active)

B60: ARHGAP31, Q2M1Z3 (peptide)
chain: QWVTSPLHSPTLKDAH
- selected by phage display [4]: confidence 4 (active)

B61: ETV5, P41161 (peptide)
chain: QLQEAWLAEAQVPDDE
- selected by phage display [1]: confidence 3 (active)

B62: SPIDR, Q14159 (peptide)
chain: GAAASLSEAWLRAGEG
- selected by phage display [1]: confidence 2 (active)
